Assay in all cases: log2 fold change, soluble protein after heating vs DMSO (PISA); higher = thermal stabilisation; K562 cells, 10 uM, 30 min; active = over 0.2 and 3.5 SD of the protein, either way, in both replicates (recomputed)
Compound in one test: CN1CCN(CCOc2cc(OC3CCOCC3)c3c(Nc4c(Cl)ccc5c4OCO5)ncnc3c2)CC1 [saracatinib]
In short, it runs like this:
(§1)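 For each measurement, 10 μM compound was applied for 30 min to K562 cells at 2×10^6 cells/mL. Aliquots were heated for 3 min across 48°C-58°C, pooled, and extracted in PBS with 0.5% NP-40 at 4°C; the supernatant after 21,000xg for 90 min was soluble protein. This was quantified by TMTpro 16plex LC-MS/MS with channel sums equalised, and thermal stability was reported relative to control samples from duplicates, on a log2 fold-change scale.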

Compound in the next test: CN1CC[C@H](c2c(O)cc(O)c3c(=O)cc(-c4ccccc4Cl)oc23)[C@H](O)C1 [alvocidib]
In short, it runs like this:
as §1

Compound in test [1]: CNC(=O)C1=CC=CC=C1NC2=NC(=NC=C2Cl)NC3=C(C=C(C=C3)N4CCOCC4)OC
In short, it runs like this:
as §1

Compound in a further test: CNC(=O)c1ccc(Nc2ncc(C(F)(F)F)c(NCc3nccnc3N(C)S(C)(=O)=O)n2)cc1 [defactinib]
In short, it runs like this: as §1

Compound in the next test: CNCc1ccc(-c2[nH]c3cc(F)cc4c3c2CCNC4=O)cc1 [rucaparib]
In short, it runs like this: as §1

Compound in test [2]: CNc1nc(-c2ccc3c(N)n[nH]c3c2)cc(N2C[C@@H](C(=O)NC3CCCCC3)CC[C@H]2C)n1
In short, it runs like this: as §1

Compound in the next test: COC(=O)N[C@@H](C)CNc1nccc(-c2cn(C(C)C)nc2-c2cc(Cl)cc(NS(C)(=O)=O)c2F)n1 [encorafenib]
The essentials:
as §1

Compound in test [3]: COC(=O)[C@H](CCSC)NC(=O)C1=C(C=C(C=C1)NC[C@H](CS)N)C2=CC=CC=C2
In short, it runs like this:
as §1

Compound in test [4]: COC1=CC=C(C=C1)CN2C=CC3=C2C=C(C=C3)C(=O)NO
In short, it runs like this: as §1

Compound in a further test: CO[C@H]1C[C@@H]2CC[C@@H](C)[C@@](O)(O2)C(=O)C(=O)N2CCCC[C@H]2C(=O)O[C@H]([C@H](C)C[C@@H]2CC[C@H](n3cnnn3)[C@H](OC)C2)CC(=O)[C@H](C)/C=C(\C)[C@@H](O)[C@@H](OC)C(=O)[C@H](C)C[C@H](C)/C=C/C=C/C=C/1C [zotarolimus]
In short, it runs like this:
as §1

Compound in a further test: COc1cc(C(=O)O)ccc1NC(=O)[C@@H]1N[C@@H](CC(C)(C)C)[C@](C#N)(c2ccc(Cl)cc2F)[C@H]1c1cccc(Cl)c1F [idasanutlin]
The essentials: as §1

Compound in a further test: COc1cc(Nc2ncc3c(n2)-c2ccc(Cl)cc2C(c2c(F)cccc2OC)=NC3)ccc1C(=O)O [alisertib]
In short, it runs like this:
as §1

Compound in test [5]: COc1cc2nc(-c3cc(F)ccc3O)nc(N[C@@H]3CNC[C@H]3C(C)(C)O)c2cc1OC
In short, it runs like this: as §1

Compound in test [6]: COc1cccc2cc(-c3nc([C@H]4CC[C@H](C(=O)O)CC4)n4ncnc(N)c34)[nH]c12
In short, it runs like this:
as §1

Compound in a further test: CS(=O)(=O)CCNCc1ccc(-c2ccc3ncnc(Nc4ccc(OCc5cccc(F)c5)c(Cl)c4)c3c2)o1 [lapatinib]
The essentials:
as §1

Compound in a further test: CS(=O)(=O)N1CCN(Cc2cc3nc(-c4cccc5[nH]ncc45)nc(N4CCOCC4)c3s2)CC1 [pictilisib]
The essentials:
as §1

Compound in another test: CN1CCN(c2nc(C3=C(c4c[nH]c5ccccc45)C(=O)NC3=O)c3ccccc3n2)CC1 [sotrastaurin]
The essentials: as §1

Compound in a further test: CN1CCc2c(c3ccccc3n2Cc2ccc(C(=O)NO)cc2)C1 [Tubastatin A]
In short, it runs like this: as §1

Compound in a further test: CON(C)C(=O)N1N=C(c2cc(F)ccc2F)S[C@@]1(CCCN)c1ccccc1 [filanesib]
In short, it runs like this:
as §1

Compound in the next test: COc1cc2ncnc(Nc3ccc(F)c(Cl)c3)c2cc1OCCCN1CCOCC1 [gefitinib]
The essentials: as §1

About 7,900 targets were measured; listed, in parts, are those with a hit and a random draw of the rest. About 0.6% of all pairs of compound and target were hits. Unmarked numbers belong to inactive results.

UniProt Q9NQR1, sequence (Q9NQR1 whole entry, looked up): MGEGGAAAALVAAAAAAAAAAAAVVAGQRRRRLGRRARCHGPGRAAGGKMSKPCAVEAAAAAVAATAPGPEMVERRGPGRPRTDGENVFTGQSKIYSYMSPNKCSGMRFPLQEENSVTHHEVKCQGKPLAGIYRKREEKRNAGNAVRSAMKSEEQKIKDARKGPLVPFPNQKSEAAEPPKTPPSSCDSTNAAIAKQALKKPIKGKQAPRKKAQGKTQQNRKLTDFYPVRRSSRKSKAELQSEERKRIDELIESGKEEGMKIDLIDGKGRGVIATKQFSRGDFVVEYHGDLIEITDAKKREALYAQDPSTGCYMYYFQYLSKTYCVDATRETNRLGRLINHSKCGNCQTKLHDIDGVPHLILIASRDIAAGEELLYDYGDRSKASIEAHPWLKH
UniProt Q12906, sequence (Q12906 whole entry, looked up): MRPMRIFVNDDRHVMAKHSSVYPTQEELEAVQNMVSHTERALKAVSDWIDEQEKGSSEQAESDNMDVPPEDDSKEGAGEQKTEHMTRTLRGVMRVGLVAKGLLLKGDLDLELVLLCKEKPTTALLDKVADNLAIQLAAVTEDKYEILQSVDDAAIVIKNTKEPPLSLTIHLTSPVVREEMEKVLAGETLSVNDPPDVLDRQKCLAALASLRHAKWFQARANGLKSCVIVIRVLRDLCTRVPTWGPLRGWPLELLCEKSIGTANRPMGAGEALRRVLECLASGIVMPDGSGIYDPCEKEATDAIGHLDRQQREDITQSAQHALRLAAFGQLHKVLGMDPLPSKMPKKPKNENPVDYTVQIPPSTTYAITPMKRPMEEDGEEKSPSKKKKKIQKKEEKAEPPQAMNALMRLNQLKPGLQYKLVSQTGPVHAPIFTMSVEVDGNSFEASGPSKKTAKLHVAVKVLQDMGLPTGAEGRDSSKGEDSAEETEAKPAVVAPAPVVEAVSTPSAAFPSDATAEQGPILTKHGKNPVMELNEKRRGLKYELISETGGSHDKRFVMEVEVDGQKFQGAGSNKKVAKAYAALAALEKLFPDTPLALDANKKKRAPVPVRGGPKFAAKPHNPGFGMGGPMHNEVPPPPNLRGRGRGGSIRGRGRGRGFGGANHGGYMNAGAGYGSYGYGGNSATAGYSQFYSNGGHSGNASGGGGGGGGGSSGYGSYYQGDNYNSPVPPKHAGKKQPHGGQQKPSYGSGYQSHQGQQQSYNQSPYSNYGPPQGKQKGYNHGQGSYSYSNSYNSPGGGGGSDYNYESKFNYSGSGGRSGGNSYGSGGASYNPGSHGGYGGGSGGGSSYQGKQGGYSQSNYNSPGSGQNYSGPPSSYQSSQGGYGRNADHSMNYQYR
UniProt O60333, sequence (O60333 whole entry, looked up): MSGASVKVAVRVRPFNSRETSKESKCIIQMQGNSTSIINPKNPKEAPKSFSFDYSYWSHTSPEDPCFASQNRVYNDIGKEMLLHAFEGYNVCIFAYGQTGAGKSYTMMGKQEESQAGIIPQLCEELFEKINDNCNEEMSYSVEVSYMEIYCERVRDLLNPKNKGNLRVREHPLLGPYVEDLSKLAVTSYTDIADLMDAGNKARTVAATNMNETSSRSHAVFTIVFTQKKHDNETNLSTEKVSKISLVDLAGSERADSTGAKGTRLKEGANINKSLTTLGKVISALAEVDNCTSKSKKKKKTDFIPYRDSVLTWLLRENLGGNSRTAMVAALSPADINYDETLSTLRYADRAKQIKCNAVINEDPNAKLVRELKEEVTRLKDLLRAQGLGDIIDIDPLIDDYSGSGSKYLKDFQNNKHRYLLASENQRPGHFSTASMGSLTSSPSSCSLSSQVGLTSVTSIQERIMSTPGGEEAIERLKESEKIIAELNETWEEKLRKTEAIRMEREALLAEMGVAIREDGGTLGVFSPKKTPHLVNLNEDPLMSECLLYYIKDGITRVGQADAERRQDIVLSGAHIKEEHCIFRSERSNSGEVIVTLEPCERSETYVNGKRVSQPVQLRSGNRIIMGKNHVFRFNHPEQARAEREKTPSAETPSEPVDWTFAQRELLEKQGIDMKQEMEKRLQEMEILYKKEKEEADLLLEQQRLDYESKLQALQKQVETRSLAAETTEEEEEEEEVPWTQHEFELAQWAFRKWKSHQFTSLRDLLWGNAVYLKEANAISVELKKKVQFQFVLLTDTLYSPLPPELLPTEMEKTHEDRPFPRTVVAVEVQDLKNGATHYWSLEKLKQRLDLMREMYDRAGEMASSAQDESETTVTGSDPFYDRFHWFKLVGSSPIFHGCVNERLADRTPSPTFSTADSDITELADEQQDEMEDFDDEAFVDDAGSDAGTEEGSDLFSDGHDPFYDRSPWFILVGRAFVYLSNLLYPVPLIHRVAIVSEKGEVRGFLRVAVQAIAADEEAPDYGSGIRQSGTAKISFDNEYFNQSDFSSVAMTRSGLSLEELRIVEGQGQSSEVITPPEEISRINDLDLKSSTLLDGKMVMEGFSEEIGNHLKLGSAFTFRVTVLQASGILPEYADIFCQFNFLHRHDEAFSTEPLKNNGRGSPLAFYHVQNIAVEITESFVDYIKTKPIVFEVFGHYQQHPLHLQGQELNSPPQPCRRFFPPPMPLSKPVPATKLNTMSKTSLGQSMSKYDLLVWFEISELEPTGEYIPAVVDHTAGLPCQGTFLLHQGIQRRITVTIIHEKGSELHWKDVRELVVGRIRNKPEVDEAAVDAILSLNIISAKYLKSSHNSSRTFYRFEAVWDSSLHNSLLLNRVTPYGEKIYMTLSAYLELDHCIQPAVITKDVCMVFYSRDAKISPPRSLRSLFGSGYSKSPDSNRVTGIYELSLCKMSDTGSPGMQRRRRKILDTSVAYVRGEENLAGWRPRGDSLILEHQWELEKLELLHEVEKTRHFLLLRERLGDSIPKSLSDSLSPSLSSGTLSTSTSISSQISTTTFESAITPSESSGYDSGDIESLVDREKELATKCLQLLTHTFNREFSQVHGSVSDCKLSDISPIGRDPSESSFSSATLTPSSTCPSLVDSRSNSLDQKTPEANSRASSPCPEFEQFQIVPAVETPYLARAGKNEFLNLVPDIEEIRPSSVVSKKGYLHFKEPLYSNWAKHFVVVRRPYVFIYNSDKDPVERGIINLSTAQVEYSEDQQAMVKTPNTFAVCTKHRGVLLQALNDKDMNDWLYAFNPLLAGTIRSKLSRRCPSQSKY
UniProt A4D2B0, sequence (A4D2B0 whole entry, looked up): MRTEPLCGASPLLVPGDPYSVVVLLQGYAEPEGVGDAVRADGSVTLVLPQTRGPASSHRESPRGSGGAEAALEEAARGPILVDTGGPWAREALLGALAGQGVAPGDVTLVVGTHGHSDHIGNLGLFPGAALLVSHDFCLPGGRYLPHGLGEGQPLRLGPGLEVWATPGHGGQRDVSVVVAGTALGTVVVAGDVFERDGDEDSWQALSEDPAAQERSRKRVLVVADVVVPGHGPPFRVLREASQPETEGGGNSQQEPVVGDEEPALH
UniProt O95819, sequence (O95819 whole entry, looked up): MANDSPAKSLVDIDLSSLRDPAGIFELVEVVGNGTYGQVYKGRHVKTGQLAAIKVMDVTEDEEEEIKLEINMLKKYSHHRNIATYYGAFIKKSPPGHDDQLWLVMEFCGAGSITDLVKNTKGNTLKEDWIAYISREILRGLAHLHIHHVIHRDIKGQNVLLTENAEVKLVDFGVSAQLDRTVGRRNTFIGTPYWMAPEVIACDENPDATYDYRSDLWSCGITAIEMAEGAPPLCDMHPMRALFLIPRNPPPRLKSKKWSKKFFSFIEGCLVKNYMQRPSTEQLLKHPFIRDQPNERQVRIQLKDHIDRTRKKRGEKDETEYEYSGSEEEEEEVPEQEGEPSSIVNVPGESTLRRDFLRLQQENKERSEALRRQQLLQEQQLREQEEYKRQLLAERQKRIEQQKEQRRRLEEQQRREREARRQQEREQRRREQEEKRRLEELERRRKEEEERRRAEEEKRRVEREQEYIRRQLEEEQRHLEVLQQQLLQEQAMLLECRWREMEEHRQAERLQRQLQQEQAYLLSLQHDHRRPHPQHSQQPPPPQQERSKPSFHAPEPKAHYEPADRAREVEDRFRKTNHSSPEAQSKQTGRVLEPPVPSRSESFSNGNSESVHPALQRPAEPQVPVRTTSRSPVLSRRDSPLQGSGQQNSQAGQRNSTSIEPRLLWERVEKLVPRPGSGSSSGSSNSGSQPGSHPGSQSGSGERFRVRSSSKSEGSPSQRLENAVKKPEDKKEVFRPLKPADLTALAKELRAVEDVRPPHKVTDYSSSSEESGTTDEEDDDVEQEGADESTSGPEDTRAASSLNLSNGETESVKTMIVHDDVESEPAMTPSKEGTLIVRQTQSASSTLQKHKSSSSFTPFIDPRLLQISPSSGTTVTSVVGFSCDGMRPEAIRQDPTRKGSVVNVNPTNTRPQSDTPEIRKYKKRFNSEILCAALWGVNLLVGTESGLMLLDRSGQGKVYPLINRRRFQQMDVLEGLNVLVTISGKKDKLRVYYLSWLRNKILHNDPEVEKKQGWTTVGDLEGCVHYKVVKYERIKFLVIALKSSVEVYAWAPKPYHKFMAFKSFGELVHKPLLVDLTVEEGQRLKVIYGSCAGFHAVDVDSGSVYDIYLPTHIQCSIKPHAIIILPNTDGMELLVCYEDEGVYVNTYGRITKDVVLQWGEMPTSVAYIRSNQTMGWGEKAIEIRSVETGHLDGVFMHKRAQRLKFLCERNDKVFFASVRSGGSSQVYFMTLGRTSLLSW
UniProt Q13163, sequence (Q13163 whole entry, looked up): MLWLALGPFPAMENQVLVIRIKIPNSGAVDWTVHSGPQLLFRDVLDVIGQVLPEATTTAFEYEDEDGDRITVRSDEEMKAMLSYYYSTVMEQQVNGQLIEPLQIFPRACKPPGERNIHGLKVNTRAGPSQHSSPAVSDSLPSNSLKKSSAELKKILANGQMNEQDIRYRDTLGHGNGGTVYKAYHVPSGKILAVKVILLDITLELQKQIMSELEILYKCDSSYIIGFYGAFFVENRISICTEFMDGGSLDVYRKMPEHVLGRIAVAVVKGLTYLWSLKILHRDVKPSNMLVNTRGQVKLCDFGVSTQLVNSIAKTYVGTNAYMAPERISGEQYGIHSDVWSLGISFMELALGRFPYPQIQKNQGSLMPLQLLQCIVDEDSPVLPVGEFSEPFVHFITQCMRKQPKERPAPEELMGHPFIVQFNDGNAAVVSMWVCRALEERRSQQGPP

Consider MBLAC1 (UniProt A4D2B0), for which the log2 fold change in the test with saracatinib was 0.164; with alvocidib, 0.002; in [1], 0.049; in the test with defactinib it was 0.003; with rucaparib, 0.023; in test [2], -0.005. The log2 fold change with encorafenib was 0.035; in test [3] it was -0.02; in test [4], 0.11; with zotarolimus, 0.008; with idasanutlin, 0.056; in the test with alisertib, -0.161. In addition, the log2 fold change in test [5] was -0.064; in test [6], 0.086; with lapatinib it was 0.01; in the test with pictilisib, 0.043.
Consider MFSD1 isoform 6 (UniProt Q9H3U5), for which the log2 fold change was -0.041 in the test with sotrastaurin; 0.022 in the test with alvocidib; -0.039 with Tubastatin A; 0.066 in test [1]; 0.046 with defactinib; -0.014 with rucaparib. Moreover, the log2 fold change was -0.028 with encorafenib; -0.004 in test [3]; -0.123 with filanesib; -0.108 with zotarolimus; -0.01 in the test with idasanutlin; -0.035 with alisertib. In addition, the log2 fold change is 0.019 in test [5]; -0.021 in the test with gefitinib; 0.181 in test [6]; -0.026 in the test with lapatinib; 0.055 with pictilisib.
KIF1B isoform 3 (UniProt O60333): the log2 fold change with defactinib was 0.127; in the test with rucaparib, -0.046; with encorafenib, -0.222; in test [3], 0.17; with alisertib, 0.251; in test [6], -0.037.
For the target LYN isoform 2 (UniProt P07948), the log2 fold change with sotrastaurin is 0.034; in the test with alvocidib, 0.015; in test [1], 0.043; with defactinib, -0.035; in test [3], -0.004; in test [4] it was -0.2. For the same target, the log2 fold change was -0.212 in the test with filanesib; -0.054 with zotarolimus; -0.027 in the test with idasanutlin; 0.074 in [5]; 0.069 in the test with gefitinib; -0.046 in the test with lapatinib.
In the case of MAPRE3 isoform 2 (UniProt Q9UPY8), the log2 fold change with alvocidib was -0.075; in the test with Tubastatin A, 0.13; in [4], 0.192; in the test with zotarolimus, 0.008; with idasanutlin, 0.155; in test [5], -0.176. In addition, the log2 fold change in the test with gefitinib is -0.02; with lapatinib, -0.265.
Regarding MAP2K5 (UniProt Q13163), the log2 fold change was 0.445 in the test with saracatinib; -0.008 in the test with alvocidib; 0.004 in [2]; 0.206 in test [4]; 0.003 with zotarolimus; -0.117 with idasanutlin.
Take KIF13A isoform 4 (UniProt Q9H1H9): the log2 fold change with sotrastaurin was -0.027; with alvocidib, -0.091; with filanesib, -0.684; with zotarolimus it was 0.03; with idasanutlin it was -0.081.
As for ILF3 (UniProt Q12906), the log2 fold change in the test with sotrastaurin was 0.009; in the test with rucaparib, 0.384; with encorafenib, 0.081; in test [4], 0.033; with filanesib it was 0.156; with alisertib it was -0.203. The log2 fold change was -0.13 with gefitinib and 0.045 in test [6].
MAP4K4 isoform 3 (UniProt O95819): the log2 fold change with saracatinib is -0.054; in the test with Tubastatin A it was -0.002; in [1], -0.051; in the test with defactinib it was -0.067; with rucaparib, -0.004; in test [2], -0.037. The log2 fold change was 0.026 in the test with encorafenib; 0.018 in test [3]; -0.021 in test [4]; 0.032 with filanesib; 0.021 with zotarolimus; 0.093 in the test with idasanutlin. Besides, the log2 fold change in test [5] was -0.05; in the test with gefitinib, 0.01; in test [6], 0.02; in the test with lapatinib it was -0.021; in the test with pictilisib it was -0.153.
Regarding MAPK7 (UniProt Q13164), the log2 fold change in [4] was -0.066; with idasanutlin, 0.003; with pictilisib, 0.108.
With ITPRID2 (UniProt P28290), the log2 fold change is -0.299 in test [1]; -0.158 with defactinib; -0.019 with rucaparib; -0.087 in the test with encorafenib; 0.059 in [3]; 0 in test [4]. Also, the values for the log2 fold change (in test [5]; with lapatinib) were 0.141 and -0.141, respectively.
Consider KIF21A (UniProt H0YI78), for which the log2 fold change in test [1] was -0.012.
In the case of KMT5A (UniProt Q9NQR1), the log2 fold change in the test with sotrastaurin is -0.18; in the test with filanesib it was 0.976 (active); in the test with pictilisib, 0.368.
